Screening data (PubChem BioAssay)
HCV inhibitor – qHTS Assay for Inhibitors of Hepatitis C Virus (HCV) | Huh7.5.1 HCVcc-Cre infection, luciferase reporter, 44 h | Potency, µM (top dose mostly 41.8 µM), most hits filed as inhibitors | actives 3.4% (n = 340,000) | AID 651820, 2012; active means well fitted inhibition curve with a large enough effect; inconclusive means small, poorly fitted or top-dose-only effect, or another doubt; inactive means no such curve, though single readings can be large or run the other way
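Cells seeded at 1,000/well and cultured 4 h, then compounds added followed by HCVcc-Cre virus (~0.5 moi). After 44 h further culture, luciferase substrate was added, plates held 15 min at room temperature, and luminescence read for 15 sec.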
Lassa entry inh – qHTS for Inhibitors of binding or entry into cells for Lassa Virus. Lassa virus pseudotype entry inhibition, cell reporter. Potency, µM (series often up to 37.9 µM), most hits filed as inhibitors. actives 1.2% (n = 300,000); calls by dose curve; tested in HEK293 cells; further: nearly all actives have a fitted effect of over 50% in size
Marburg entry inh – qHTS for inhibitors of binding or entry into cells for Marburg Virus; Marburg virus pseudotyped entry inhibition, cell reporter; actives 1.8% (n = 300,000); AID 540276, 2011; Potency, µM (titrated, usually from 37.8 µM), hits mostly inhibitors; calls by dose curve; tested in HEK293 cells
VACV mCherry inh – qHTS for Stage-Specific Inhibitors of Vaccinia Orthopoxvirus: mCherry Reporter Primary qHTS; Vaccinia virus mCherry reporter infection, fluorescence; Potency, µM (highest dose often 36.5 µM), usual class: inhibitors; actives 0.63% (n = 310,000); AID 720579, 2013; calls by dose curve; tested in A549 cells; further: nearly all actives have a fitted effect of over 35% in size
VACV Venus inh – qHTS for Stage-Specific Inhibitors of Vaccinia Orthopoxvirus: Venus Reporter Primary qHTS. actives 0.46% (n = 330,000). Potency, µM (series often up to 36.5 µM), actives largely listed as inhibitors. AID 720580, 2013. Vaccinia virus Venus reporter expression, fluorescence; calls by dose curve; tested in A549 cells; further: nearly all actives have a fitted effect of over 30% in size
Hits are given with their value; – = inactive; ? = inconclusive; · = no result given; ! = a repeat was not active; [ ] = dose if it differs, or a comment. Shown are actives, neighbours in structure and some others; about 4.6% of the full set was active somewhere.

SMILES	HCV inhibitor	Lassa entry inh	Marburg entry inh	VACV mCherry inh	VACV Venus inh
COC(=O)[C@@H]1C[C@@]2(O)[C@@H](O)[C@@H](O)[C@@H](O)C[C@H]2N1Cc1cc(OC)cc(OC)c1	0.5µM	·	·	–	–
O=c1[nH]c2c(-c3nc(-c4ccc(Cl)cc4)cs3)c(O)cn2c2ccccc12	·	·	·	–	–
CCOc1cc(C=O)ccc1OCCCN1C(=O)NC(C)(C)C1=O	–	–	–	·	·
CCN(CC)S(=O)(=O)c1cccc(NC(=O)c2ccc(-n3nc(C)cc3C)cc2)c1	2.5µM	?	16µM	?	?
COc1ccccc1C(c1nnnn1Cc1ccccc1)N1CCN(c2nc3ccccc3s2)CC1 (stereo not drawn)	13µM	?	?	·	–
COc1c(Cl)cc(Cl)cc1/C=N/NC(=O)c1nnn(-c2nonc2N)c1CN1CCC(C)CC1	?	–	–	–	–
CC1(C(=O)O)C2CCC(O2)C1(C)C(=O)O (stereo not drawn)	·	3.26µM	4.11µM	·	·
O=c1cc(C(F)(F)F)[nH]c2c(C(F)(F)F)cccc12	–	?	?	?	13µM
O=C(NN=Cc1cc([N+](=O)[O-])ccc1O)c1cccc2ccccc12	?	7.1µM	10µM	?	?
COc1ccc(C)cc1NC(=O)Cc1c(C(=O)O)c(C)cn1C	·	–	·	–	–
CCOC(=O)c1c(NC(=O)C2=C(C)NC(=S)NC2c2ccc(F)cc2)sc(C)c1C (stereo not drawn)	8.9µM	?	–	·	·
CCN(c1cccc(C)c1)S(=O)(=O)c1ccc2c(c1)N(C(C)=O)CCS2	11µM	?	?	–	–
CCN(CC)S(=O)(=O)c1ccc(-c2nnco2)cc1	–	–	–	–	–
O=C(Nc1nc2ccccc2n1CCN1CCOCC1)c1ccccc1	–	–	–	–	–
Cc1cccc(-c2cc3c(N=O)c4ccccc4c-3n[nH]2)c1	11.2µM	?	?	–	–
COc1ccc(N2CCN(C(=O)c3cc4c(-c5ccccc5F)nn(C)c4s3)CC2)cc1	·	?	–	–	–
CCOc1cc(C(N)=O)cc(Cl)c1OCc1ccccc1	13µM	·	·	–	–
C=CCNc1nc(-c2ccccc2)nc(-n2ccnc2)n1	2.5µM	–	?	·	·
O=[N+]([O-])c1ccc(/C=N/Nc2nc(N3CCCCCC3)nc(N3CCCCCC3)n2)o1	?	?	?	?	–
Cc1cnc(C)c(-c2ccc(F)c3c2OC(CNC(=O)Cc2c(F)cccc2F)C3)n1 (stereo not drawn)	·	·	·	–	–
Cc1ccccc1-c1ccc(CN2CCc3nnc(C(NS(C)(=O)=O)C(C)C)n3CC2)cc1 (stereo not drawn)	·	·	·	–	–
Cc1nnc(Sc2cc(NCCO)c([N+](=O)[O-])c3nonc23)s1	?	?	?	–	–
O=C(O)CC1c2ccccc2CCN1C(=O)Nc1cc(Cl)ccc1Cl (stereo not drawn)	·	–	·	–	–
CCn1c(=O)n(CC)c2cc(N3CCCC3)c(NC(=O)c3cccc(Cl)c3)cc21	6.3µM	·	·	?	–[7.34 µM]
CCC(C(=O)N1CCN(c2ccccc2F)CC1)n1nc(C)c2sc3ccccc3c2c1=O (stereo not drawn)	·	?	–	–	–
SMILES	HCV inhibitor	Lassa entry inh	Marburg entry inh	VACV mCherry inh	VACV Venus inh
COc1ccc2nc(C)[nH]c(=O)c2c1	–	–	–	–[1.46 µM]	–
CC(C)CON=C1C[C@@H](O)[C@@H](O)[C@@H]2[C@H]3C(=O)N(C4CCCCC4)C(=O)[C@@H]3CC[C@@H]12	·	–	–	·	·
c1csc(-c2nc(NCC3CCCO3)c3ccccc3n2)c1 (stereo not drawn)	?	–	10µM	–	–
CCCCCCc1cc2cc(C(=O)Nc3ccccc3)c(=O)oc2cc1O	4.47µM	3.55µM	2µM	–	–
COc1cc(C2=NOC(C(=O)N3CCCc4ccccc43)C2)cc(OC)c1OC (stereo not drawn)	2µM	–	–	·	·
O=C(Nc1ccccc1Cl)c1ccc2c(=O)n3c(nc2c1)CCC3	–	?	?	–	–
COc1cccc(-c2nnc(NC(=O)c3ccc(S(=O)(=O)N4CCOCC4)cc3)o2)c1	13µM	?	?	–	–
Cc1cnccn1	·	·	·	–	–
O=C(O)CSCC(=O)N1CCCN(c2ccc(C(F)(F)F)cn2)CC1	–	–	–	–	–
CCc1ccc(N(C(=O)c2ccco2)C(C(=O)NC2CCCC2)c2cccnc2)cc1 (stereo not drawn)	–	1µM	?	–	–
COC(=O)C(NC(=O)c1ccc(F)cc1)(Nc1ncc(S(=O)(=O)c2ccc([N+](=O)[O-])cc2)s1)C(F)(F)F (stereo not drawn)	?	?	?	11µM	?
O=C(Nc1ccc(S(=O)(=O)N2CCCC2)cc1)c1ccc(F)cc1	–	–	–	–	–
Cc1ccc(C)c(-n2c3nc(=O)[nH]c(=O)c-3cc3cc([N+](=O)[O-])ccc32)c1	–	3.16µM	?	–	–
O=C(Nc1cc(Sc2ccccn2)cc([N+](=O)[O-])c1)c1cccc(Cl)c1	8.91µM	–	?	–	?
CCOC(=O)c1cccc(NC(=O)Nc2cc(OC)ccc2OC)c1	16µM	16µM	?	–	?
CCOC(=O)c1ccc(NC(=O)c2cn(-c3ccccc3)nc2-c2ccc(C)cc2)cc1	·	–	·	–	–
O=C1N=c2ccccc2=NC1C(=O)c1ccccc1 (stereo not drawn)	·	·	–	·	·
C[n+]1ccnc2ccccc21	·	·	·	7.9µM	2.2µM
Cc1nnc(C)c2c(C)n(-c3ccc(Cl)c(N)c3)c(C)c12	?	–	?	–	–
Cc1cccc(N(CC(=O)NCCSCc2cccc(Cl)c2)S(=O)(=O)c2ccccc2)c1C	·	–	?	–	–
c1ccc(-c2nc(NC3CC3)nc(-n3ccnc3)n2)cc1	2.5µM	–	–	·	·
COc1cc(S(=O)(=O)N2CCOCC2)ccc1NC(=O)COC(=O)c1cc(OC)c(OC)c(OC)c1	–	–	–	–	–
CSc1ncc(C(=O)N2CCN(c3ccc(Cl)cc3)CC2)c(C)n1	·	–	·	–	–
O=C(c1ccc(Cl)cc1)C1CCCN(Cc2cnn(-c3ccccc3)c2)C1 (stereo not drawn)	22.4µM	–	5.62µM	–	–
C=C(C)C(=O)C=Cc1ccc(Br)cc1	·	·	–	·	·
SMILES	HCV inhibitor	Lassa entry inh	Marburg entry inh	VACV mCherry inh	VACV Venus inh
Cc1ccc2cc(CN(CCN(C)C)C(=S)Nc3ccccc3)c(=O)[nH]c2c1C	10µM	?	?	–	–
COc1cccc(NC(=O)c2ccc3c(c2)N(C)CCS3)c1	10µM	·	·	?	–
CCN(CC)S(=O)(=O)c1ccc(/C=C/C(=O)O)cc1	–	?	–	–	–
Cc1ccc(-c2cc3nccc(-c4cc([N+](=O)[O-])ccc4O)n3n2)cc1	·	?	–	–	–
CCOC(=O)C1(Cc2ccc(Cl)cc2)CCN(C(=O)c2sc(C)nc2C)CC1	11.2µM	·	·	·	·
CCCCNc1ncnc2oc(-c3ccco3)c(-c3ccco3)c12	·	·	·	–	–
O=C(c1ccccc1)N1CCN(c2ccc(NCc3ccc4c(c3)OCO4)cc2)CC1	11µM	·	–	?	–
O=C(Nc1ccc(Br)cc1F)c1ccc2c(c1)OCCO2	–	?	6.3µM	–	–
Cc1ncc2c(c1CNS(=O)(=O)c1cccs1)CCN(C(=O)/C=C/c1ccc(F)cc1F)C2	·	·	·	–	–
